# Reference: PubChem BioAssay
# Where “and” joins values, the source holds several entries; their conditions need not be identical. Equal entries are not always repeated. Some structures have more than one record in an assay (separate samples or runs), and their calls can disagree. Calls of active or inactive are those of the source.
# How the values were obtained:
# [1] = tested on: Hepatitis C virus NS3 helicase; assay: blockers of NS3h binding to ssDNA – biochemical, fluorescence polarization, LOPAC1280 library, primary screen (AID 687035; in the data active = inhibition above about 37%); settings: Purified HCV NS3 helicase, Cy5-dT15 ssDNA binding fluorescence polarization; stronger effect = higher value; concentration not given here
# [2] = compounds altering Cy5-DNA-NS3h complex signal – biochemical, LOPAC1280, artefact control for HCV NS3 helicase inhibitor project (AID 687037; call rule not given here); settings: Cy5-DNA-NS3h complex fluorescence interference counterscreen
# [3] = blockers of cellular phospholipid synthesis – cell-based, LOPAC library, screen 4, primary screen (AID 1347384; call rule not given here); settings: animal cells, phospholipid biosynthesis inhibition screen; at 10 µM
# [4] = galactose survival enhancers in mitochondrial complex I cybrids – cell-based, galactose medium, ATP luminescence, primary screen (AID 1645843;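 active = z-score of at least 1.8 in each of two replicates, scored against plate mean and spread of sample wells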;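 note: positive z means more ATP and so rescue of galactose-driven cybrid death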); settings: complex I mutant cybrid cells, 72 h, stronger effect = higher value
# [5] = P. berghei load reduction in hepatocytes – cell-based, HepG2, luciferase luminescence, HepG2 viability, primary screen (AID 624349; in the data active = parasite load remaining mostly below about 12%, no sharp cut-off; inactive = mostly above about 10%;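 note: 100% = mean of DMSO negative control wells on the same plate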); settings: P. berghei liver stage in HepG2, luciferase luminescence, concentration not given here; parasite load remaining: stronger effect = lower value; viability: measured here: HepG2 viability without parasites
# [6] = growth inhibition, single agents and combos, LFS_MB_1R, cell-based, cisplatin or BGB combos, synergistic combos for chromothripsis tumors (AID 1671452); settings: LFS_MB_1R medulloblastoma cells, stronger effect = higher value;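 note: cells exposed for 96 hours before readout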
# [7] = growth inhibition, single agents and combos, CRL2098, cell-based, BGB or cisplatin IC20 combos, synergistic combos for chromothripsis tumors (AID 1671454); settings: CRL2098 osteosarcoma cells, drug combinations, stronger effect = higher value;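 note: cells exposed for 96 h before readout; 0% = vehicle DMSO and 100% = killing by high DMSO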
# [8] = growth inhibition, single agents and combos, HD-MB03, cell-based, BGB or cisplatin IC20 combos, synergistic combos for chromothripsis tumors (AID 1671455; in the data active = inhibition above about 83%;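 note: 0% = vehicle DMSO and 100% = high DMSO as cytotoxic control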); settings: HD-MB03 medulloblastoma cells, stronger effect = higher value
# [9] = growth inhibition, single agents and combos, UWB1.289, cell-based, BGB or cisplatin combos, synergistic combos for chromothripsis tumors (AID 1671456); settings: UWB1.289 ovarian carcinoma cells, stronger effect = higher value;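 note: cells exposed to compound for four days; 0% = vehicle DMSO and 100% = killing by high DMSO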
# [10] = growth inhibition, single agents and combos, LFS_MB_2R, cell-based, cisplatin combos, synergistic combos for chromothripsis tumors (AID 1671457); settings: LFS_MB_2R medulloblastoma cells, stronger effect = higher value;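 note: cells exposed to compound for four days before readout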
# [11] = UWB1.289_BRCA1 ovarian cancer growth, cell-based, BGB or cisplatin combinations (AID 1671459); settings: UWB1.289 BRCA1 ovarian carcinoma, drug combinations, stronger effect = higher value
# [12] = drug combination toxicity in non-malignant astrocytes – cell-based, BGB or cisplatin IC20 combos, cytotoxicity control for chromothriptic childhood tumor combination screen (AID 1671460); settings: Human astrocytes, viability inhibition, drug combinations, at 0.5 µM, stronger effect = higher value;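 note: cells exposed to compounds for 96 hours before viability readout; 0% = vehicle and 100% = killing control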
# [13] = CRL1545 cell growth, single agent and combined, cisplatin and BGB IC20 combos (AID 1671464); settings: CRL1545 osteosarcoma cells, stronger effect = higher value;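 note: cells exposed to compound for 96 hours before readout; 0% = vehicle DMSO and 100% = high DMSO killing control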
# [14] = biological target: NAD(+) hydrolase SARM1 (Homo sapiens) (UniProt Q6SZW1); assay: blocking NAD cleavage by SARM1 SAM-TIR – cell lysate, NAD-Glo luminescence (AID 1508614;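 active = compound whose remaining NAD level is above about 45 nM, limit read from the data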;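 note: higher remaining NAD means stronger inhibition of SARM1 NADase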); settings: SAM-TIR HEK293T lysate NADase, at 1 µM, stronger effect = higher value
# [15] = compounds altering viability of human ES cells (AID 493140; call rule not given here;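 note: cells exposed to compounds for four days before counting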); settings: human embryonic stem cell survival screen; stronger effect = higher value
# [16] = biological target: Mitogen-activated protein kinase 7 (Homo sapiens) (UniProt Q13164); assay: Gal4-ERK5 driven luciferase induction – cell-based, HTS, primary screen (AID 1508626;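 active = luciferase signal above three times the same-plate solvent-only control wells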;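 note: luciferase driven by Gal4-ERK5 fusion binding five Gal4 sites before minimal TATA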); settings: HeLa Gal4-ERK5 transactivation, 18 h, at 5 µM, stronger effect = higher value
# [17] = liver-stage malaria parasite load reduction – cell-based, known kinase inhibitor set, luminescence, hepatoma host viability (AID 624392; call rule not given here;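 note: infected cells incubated roughly two days before readout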); settings: Plasmodium liver stage in hepatoma cells, luciferase luminescence, concentration not given here; liver cell % of control: measured here: host liver cell viability; parasite % of control: stronger effect = lower value
# [18] = chitosan synthesis blockers in C. neoformans – flow cytometry, Cibacron Brilliant Red staining (AID 1347148; call rule not given here;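 note: compound exposure lasted three days at 37 degrees C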); settings: Cryptococcus neoformans chitosan, stronger effect = lower value; at 10 µM unless noted
# [19] = biological target: Tyrosine-protein kinase ABL1 (Homo sapiens) (UniProt P00519); assay: PubChem AID 493040; settings: kinase panel binding, pKi
# [20] = measured here: combination with BGB IC40, at 0.05 µM
# [21] = measured here: combination with cisplatin, at 0.5 µM
# [22] = measured here: combination with cisplatin, at 5 µM
# [23] = measured here: combination with BGB at IC20, at 0.5 µM
# [24] = measured here: combination with cisplatin at IC20, at 0.5 µM
# [25] = measured here: combo with BGB at IC20, at 0.5 µM
# [26] = measured here: combo with cisplatin at IC20, at 0.5 µM
# [27] = measured here: inhibition with BGB combination, at 0.05 µM
# [28] = measured here: inhibition with cisplatin combination, at 0.05 µM
# [29] = BGB combination, concentration series, at 5 µM
# [30] = cisplatin combination, concentration series, at 5 µM
# [31] = measured here: combo with BGB IC20
# [32] = measured here: combo with cisplatin IC20
# [33] = measured here: with BGB IC20 combination, at 0.5 µM
# [34] = measured here: with cisplatin IC20 combination, at 0.5 µM
# NAD(+) hydrolase SARM1 (Homo sapiens), sequence (Q6SZW1 whole entry, looked up): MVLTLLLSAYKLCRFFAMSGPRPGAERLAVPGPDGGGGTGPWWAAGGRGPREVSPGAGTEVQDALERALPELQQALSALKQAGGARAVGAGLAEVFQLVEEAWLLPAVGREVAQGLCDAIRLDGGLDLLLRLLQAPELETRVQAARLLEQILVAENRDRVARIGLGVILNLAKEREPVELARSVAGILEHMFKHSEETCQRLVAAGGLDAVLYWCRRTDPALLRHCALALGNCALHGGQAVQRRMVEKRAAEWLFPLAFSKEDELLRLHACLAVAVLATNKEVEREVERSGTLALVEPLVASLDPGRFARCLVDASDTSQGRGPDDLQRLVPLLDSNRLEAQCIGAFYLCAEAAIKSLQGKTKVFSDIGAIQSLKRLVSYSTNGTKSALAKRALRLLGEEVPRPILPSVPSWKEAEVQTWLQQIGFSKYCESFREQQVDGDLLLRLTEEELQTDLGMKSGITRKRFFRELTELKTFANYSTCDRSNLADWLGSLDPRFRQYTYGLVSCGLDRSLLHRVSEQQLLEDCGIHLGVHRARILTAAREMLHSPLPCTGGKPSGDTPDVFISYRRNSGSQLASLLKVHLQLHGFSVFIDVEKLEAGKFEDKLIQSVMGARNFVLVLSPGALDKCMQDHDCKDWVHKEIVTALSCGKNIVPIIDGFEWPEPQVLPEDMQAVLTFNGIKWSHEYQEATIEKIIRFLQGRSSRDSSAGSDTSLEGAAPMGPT
# Mitogen-activated protein kinase 7 (Homo sapiens), sequence (Q13164 whole entry, looked up, the tested form may be a part): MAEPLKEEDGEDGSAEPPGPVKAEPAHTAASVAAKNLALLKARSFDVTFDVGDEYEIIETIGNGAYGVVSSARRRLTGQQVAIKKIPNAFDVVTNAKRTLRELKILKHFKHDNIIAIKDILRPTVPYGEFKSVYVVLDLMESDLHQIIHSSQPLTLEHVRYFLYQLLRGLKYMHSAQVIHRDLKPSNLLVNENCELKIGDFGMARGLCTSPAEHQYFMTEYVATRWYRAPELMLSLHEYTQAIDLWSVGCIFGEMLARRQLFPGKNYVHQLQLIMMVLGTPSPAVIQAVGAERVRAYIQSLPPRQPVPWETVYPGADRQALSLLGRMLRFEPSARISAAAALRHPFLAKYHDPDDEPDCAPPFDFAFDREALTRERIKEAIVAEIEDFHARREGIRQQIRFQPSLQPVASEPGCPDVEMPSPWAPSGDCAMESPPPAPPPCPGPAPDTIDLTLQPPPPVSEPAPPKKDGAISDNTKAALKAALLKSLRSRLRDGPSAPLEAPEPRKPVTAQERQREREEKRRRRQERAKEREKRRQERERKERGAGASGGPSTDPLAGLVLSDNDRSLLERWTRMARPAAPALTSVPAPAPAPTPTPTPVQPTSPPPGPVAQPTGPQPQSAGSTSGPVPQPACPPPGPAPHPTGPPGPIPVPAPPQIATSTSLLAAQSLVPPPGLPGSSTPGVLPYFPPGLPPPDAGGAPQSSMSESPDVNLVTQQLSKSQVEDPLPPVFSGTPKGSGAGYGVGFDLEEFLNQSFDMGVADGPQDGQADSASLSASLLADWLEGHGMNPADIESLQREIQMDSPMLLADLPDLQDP
# Tyrosine-protein kinase ABL1 (Homo sapiens), sequence (P00519 whole entry, looked up): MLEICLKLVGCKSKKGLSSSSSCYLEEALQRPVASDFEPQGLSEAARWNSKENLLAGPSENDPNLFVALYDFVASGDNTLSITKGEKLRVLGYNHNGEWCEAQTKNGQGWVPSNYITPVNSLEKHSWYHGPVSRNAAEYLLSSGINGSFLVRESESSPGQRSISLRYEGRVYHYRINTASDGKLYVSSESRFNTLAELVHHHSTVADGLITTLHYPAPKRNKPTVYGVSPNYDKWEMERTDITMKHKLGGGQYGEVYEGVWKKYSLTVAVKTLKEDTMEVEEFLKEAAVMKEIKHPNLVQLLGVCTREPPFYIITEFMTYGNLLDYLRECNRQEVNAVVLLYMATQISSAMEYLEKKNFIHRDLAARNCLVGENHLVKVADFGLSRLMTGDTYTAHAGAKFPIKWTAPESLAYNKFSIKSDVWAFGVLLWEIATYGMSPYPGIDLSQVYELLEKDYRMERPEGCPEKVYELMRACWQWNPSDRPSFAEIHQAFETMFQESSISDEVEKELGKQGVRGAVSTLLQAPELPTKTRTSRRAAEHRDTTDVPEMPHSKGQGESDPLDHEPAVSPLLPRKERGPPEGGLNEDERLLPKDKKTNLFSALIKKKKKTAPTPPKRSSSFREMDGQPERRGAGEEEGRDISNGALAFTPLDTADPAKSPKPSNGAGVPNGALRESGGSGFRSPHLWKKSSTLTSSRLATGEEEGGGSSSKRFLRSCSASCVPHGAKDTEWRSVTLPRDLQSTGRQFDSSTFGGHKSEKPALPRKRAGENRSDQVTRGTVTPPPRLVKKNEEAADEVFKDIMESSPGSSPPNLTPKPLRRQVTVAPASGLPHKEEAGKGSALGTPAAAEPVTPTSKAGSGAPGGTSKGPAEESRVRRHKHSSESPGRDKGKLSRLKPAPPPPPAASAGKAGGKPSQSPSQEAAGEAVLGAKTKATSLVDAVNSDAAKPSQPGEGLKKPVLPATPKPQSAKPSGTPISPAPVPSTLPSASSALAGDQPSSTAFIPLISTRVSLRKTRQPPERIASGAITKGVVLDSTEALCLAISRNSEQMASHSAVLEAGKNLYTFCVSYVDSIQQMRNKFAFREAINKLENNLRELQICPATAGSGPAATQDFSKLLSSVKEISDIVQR
smiles,measurement,setting,value
COc1cc2c(cc1OC)C1CC(=O)C(CC(C)C)CN1CC2 (stereo not drawn),inhibition,[1],-3% (inactive)
same,fluorescence ratio (interference),[2],1 (inactive)
same,outcome,[3],inactive
same,z-score,[4],0.245 (inactive)
Clc1ccc(C(c2ccc(Cl)cc2)n2cc[n+](CC(OCc3ccc(Cl)cc3Cl)c3ccc(Cl)cc3Cl)c2)cc1 (stereo not drawn),outcome,[3],inactive
Cc1ccc(O)c(C(CCN(C(C)C)C(C)C)c2ccccc2)c1 (stereo not drawn),parasite load remaining,[5],53.2% (inactive)
same,viability,[5],96.6%
same,z-score,[4],-0.5 (inactive)
Nc1ncnc2c1c(-c1cnc3[nH]ccc3c1)nn2C1CCCC1,inhibition,[6]; at 0.5 µM,-19.1% (inactive)
same,inhibition,[6]; [20],-13.7%
same,inhibition,[6]; [21],-26.5%
same,inhibition,[6]; [22],69.1%
same,inhibition,[7]; at 0.5 µM,25.4% (inactive)
same,inhibition,[7]; [23],3.06%
same,inhibition,[7]; [24],36.8%
same,inhibition,[8]; at 0.5 µM,28.9% (inactive)
same,inhibition,[8]; [25],13%
same,inhibition,[8]; [26],41.5%
same,inhibition,[9]; at 0.5 µM,28.7% (inactive)
same,inhibition,[9]; [27],-4.92%
same,inhibition,[9]; [28],-7.06%
same,inhibition,[10]; at 0.5 µM,-21.4% (inactive)
same,inhibition,[10]; [21],-27.2%
same,inhibition,[10]; [22],59%
same,inhibition,[11]; [29],98.9%
same,inhibition,[11]; at 0.5 µM,22.9% (inactive)
same,inhibition,[11]; [30],106%
same,inhibition,[12],53.4% (inactive)
same,inhibition,[12]; [31],55.9%
same,inhibition,[12]; [32],46%
same,inhibition,[13]; at 0.5 µM,-8.52% (inactive)
same,inhibition,[13]; [33],-19%
same,inhibition,[13]; [34],-4.93%
same,inhibition,"[13]; single agent, at 0.05 µM",-24.4%
same,inhibition,"[13]; single agent, at 5 µM",98.2%
NC(=NCCCCCCN=C(N)N=C(N)Nc1ccc(Cl)cc1)N=C(N)Nc1ccc(Cl)cc1,remaining NAD,[14],10 nM (inactive)
C=C1C(=O)O[C@@H]2[C@H]3O[C@]3(C)CC/C=C(\C)CC[C@@H]12,survival,[15],0.167 (inactive)
same,parasite load remaining,[5],-0.555% (active) and 48% (inactive)
same,viability,[5],117% and 76.6%
same,luciferase signal,[16],92 AU (inactive)
CC(C)(O)c1cc2nc(-c3cnc(N)nc3)nc(N3CCOCC3)c2s1,liver cell % of control,[17],68.4% and 67.7% and 82.5%
same,parasite % of control,[17],539% (inactive) and 545% (inactive) and 563% (inactive)
C#Cc1cccc(Nc2ncnc3cc(OC)c(OCCCCCCC(=O)NO)cc23)c1,inhibition,[6]; at 0.5 µM,72.7% (inactive) and 57.9% (inactive)
same,inhibition,[6]; [20],-16.6% and -26.1%
same,inhibition,[6]; [21],88.8% and 73.7%
same,inhibition,[6]; [22],101% and 99%
same,inhibition,[7]; at 0.5 µM,-70.6% (inactive) and -57.7% (inactive)
same,inhibition,[7]; [23],-40.2% and -108%
same,inhibition,[7]; [24],-130% and -17.7%
same,inhibition,[8]; at 0.5 µM,45.5% (inactive) and 17.9% (inactive)
same,inhibition,[8]; [25],34.3% and 16.8%
same,inhibition,[8]; [26],84.2% and 39.1%
same,inhibition,[9]; at 0.5 µM,58.9% (inactive) and 21.7% (inactive)
same,inhibition,[9]; [27],-23% and -18.1%
same,inhibition,[9]; [28],7.84% and -0.343%
same,inhibition,[10]; at 0.5 µM,80.6% (active) and 5.75% (inactive)
same,inhibition,[10]; [21],96% and 17.9%
same,inhibition,[10]; [22],99.8% and 105%
same,inhibition,[11]; [29],108% and 106%
same,inhibition,[11]; at 0.5 µM,64.7% (inactive) and 19.7% (inactive)
same,inhibition,[11]; [30],128% and 122%
same,inhibition,[12],63.5% (inactive) and 39.1% (inactive)
same,inhibition,[12]; [31],58% and 34.9%
same,inhibition,[12]; [32],64.7% and 42.3%
same,inhibition,[13]; at 0.5 µM,34.3% (inactive) and 15.2% (inactive)
same,inhibition,[13]; [33],17.9% and 26.4%
same,inhibition,[13]; [34],41.6% and 7.54%
same,inhibition,"[13]; single agent, at 0.05 µM",-39.2% and -32.8%
same,inhibition,"[13]; single agent, at 5 µM",97.8% and 92.8%
CCCNC(=O)[C@H]1O[C@@H]1C(=O)N[C@H](C(=O)N1CCC[C@H]1C(=O)OC)C(C)CC (stereo partly drawn),fold fluorescence,[18],3.89 [at 125.8 µM] (inactive)
Oc1cccc(-c2nc(N3CCOCC3)c3oc4ncccc4c3n2)c1,parasite load remaining,[5],45.4% (inactive)
same,viability,[5],89.8%
same,liver cell % of control,[17],88.7% and 86.7% and 100%
same,parasite % of control,[17],326% (inactive) and 309% (inactive) and 81.9% (inactive)
same,outcome,[19],inactive
CN[C@@H]1C[C@H]2O[C@@](C)([C@@H]1OC)n1c3ccccc3c3c4c(c5c6ccccc6n2c5c31)C(=O)N[C@H]4O,parasite load remaining,[5],74.5% (inactive)
same,viability,[5],61%
O=C1c2ccccc2-[n+]2ccc3c([nH]c4ccccc43)c21,parasite load remaining,[5],1.89% (inactive)
same,viability,[5],32.8%
Nc1ccc(C(=O)Nc2cccc(-c3nc(N4CCOCC4)c4oc5ncccc5c4n3)c2)cn1,parasite load remaining,[5],28.3% (inactive)
same,viability,[5],70.4%
same,liver cell % of control,[17],80.6% and 78.7% and 90.7%
same,parasite % of control,[17],109% (inactive) and 149% (inactive) and 242% (inactive)
